The sequences below were run against IL-12 (human, p35/p40 heterodimer) (Homo sapiens, UniProt P29459;P29460 SEQ:57-253,SEQ:23-328) (assay: competition; fold specificity for IL-23 over IL-12; 250 nM IL-12, saturation re-analysis of competition data). Conditions: G4; XNA; deoxy A and G, 2'-OMe C and U.
Method: Several of the minimized constructs from the dRmY Selection 2 were also assayed in a competition format in which cold aptamer was titrated and competed away trace ³²P ATP labeled aptamer In the competition assay, the [IL-23] was held constant, the [trace labeled aptamer] was held constant, and the [unlabeled aptamer] was varied. The KD was calculated by fitting the following equation to the data: Fraction aptamer bound=amplitude*([aptamer]/(KD+[aptamer]))+background binding.
The competitive binding data was re-analyzed in a saturation binding experiment where the concentration of ligand (aptamer) was varied and the concentration of receptor ([…]) was held constant and the [bound aptamer] was plotted versus the [total input aptamer].

Sequence of IL-12 (human, p35/p40 heterodimer) (P29459 23-219, chain 1 of 2): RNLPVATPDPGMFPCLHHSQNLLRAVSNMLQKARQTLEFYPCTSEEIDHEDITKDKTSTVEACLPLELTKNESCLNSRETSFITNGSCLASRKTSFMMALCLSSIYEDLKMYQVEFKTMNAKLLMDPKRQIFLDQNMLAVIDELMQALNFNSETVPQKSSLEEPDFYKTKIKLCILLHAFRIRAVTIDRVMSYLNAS
Sequence of IL-12 (human, p35/p40 heterodimer) (P29460 23-328, chain 2 of 2): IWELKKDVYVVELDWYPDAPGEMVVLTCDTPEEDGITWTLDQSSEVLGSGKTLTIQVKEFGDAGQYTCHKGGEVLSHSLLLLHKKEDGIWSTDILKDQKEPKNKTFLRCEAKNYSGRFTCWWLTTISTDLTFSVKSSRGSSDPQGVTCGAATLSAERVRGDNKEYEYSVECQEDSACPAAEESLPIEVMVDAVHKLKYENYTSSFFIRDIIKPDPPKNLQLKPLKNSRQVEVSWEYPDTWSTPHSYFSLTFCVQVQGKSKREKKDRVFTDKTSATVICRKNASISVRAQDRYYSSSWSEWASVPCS

Sequence	binding signal [fold]
ACAGGCAAGUAAUUGGGGAGUGCGGGCGGGGUGU	33
